Among all 69,000 compounds or so, about 8,600 (12%) showed an effect of 50% or more. Shown is part of a subset that was picked to be rich in strong results.

The source of these data is ChEMBL document CHEMBL4513216, “Probing the Open Global Health Chemical Diversity Library for Multistage-Active Starting Points for Next-Generation Antimalarials” (ACS Infect Dis, 2020).

The assay deals with Plasmodium berghei. Description: Screen against P. berghei liver stage (PbLuc), transformed with Luciferase, at 10uM. In kind it is functional, HepG2. Particulars: tested at 10 uM.
Consider `COCc1ncc(CN2CC(Oc3c(C)cccc3C)C2)cn1`, for which the INHIBITION is listed as 31.2%.

Regarding `CCc1c(NCc2ccc(F)cc2)cnn1CC(C)C`, the INHIBITION is 22.6%.

As for `CC(NC(=O)c1cccs1)C(=O)NCc1ccccn1` (stereo unspecified), the INHIBITION turned out to be 21.6%.

`O=C(CCCc1ccc(Cl)cc1)N1CCC(c2nnc[nH]2)CC1`: the INHIBITION was 20.9%.

With `CCc1nnc(C(C)N2CCN(CCC(C)(C)C)CC2)o1` (stereo unspecified), the INHIBITION was 62.4%.

As to `CNc1cccc(C2CCCN(C(C)=O)C2)n1` (stereo unspecified), the INHIBITION is on record as -1.58%.

Consider `CCSCc1csc(-c2ccc(S(C)(=O)=O)cc2)n1`, for which the INHIBITION was -35.8%.

With `CCOc1ccc2c(c1)CN(Cc1nc3c(cnn3C)c(=O)[nH]1)CC2`, the INHIBITION was 48.2%.

Take `CC(CN1CCCC1=O)NC(=O)NCc1ccccc1-n1cccn1` (stereo unspecified): the INHIBITION was 48.6%.

In the case of `COc1ccc(NC(C)C(=O)N2CCCC2)cn1` (stereo unspecified), the INHIBITION was 78.2%.

For the compound `CC(=O)Nc1ccc(SCC(O)COCc2ccco2)cc1` (stereo unspecified), the INHIBITION is listed as 26.9%.

`COCCC(=O)N(C)Cc1nc(C(F)(F)F)cs1`: the INHIBITION is -26.8%.

Regarding `CC(C)(C)c1cc(NC(=O)CN2CCCC2Cn2cncn2)on1` (stereo unspecified), the INHIBITION came out at 9.41%.

In the case of `Cn1cc(C(=O)N2CCCC(Cc3cncc4ccccc34)C2)cn1` (stereo unspecified), the INHIBITION was 3.91%.

Take `COCCC(=O)N1CCn2cc(CN3CCN(C)CC3)nc2C1`: the INHIBITION is -17.2%.

With `O=C(NCCc1c[nH]cn1)c1n[nH]c2c1CCC2`, the INHIBITION is -11.1%.

As to `CCc1nc(C)sc1CN1CC[C@@](O)(CCOC)[C@H](C)C1`, the INHIBITION was 21.8%.

As to `CC(C)c1nc(S(=O)(=O)N(C)c2ccc(F)cc2)c[nH]1`, the INHIBITION amounted to 54.8%.

As to `O=C(c1cccc2cccnc12)N1CC[C@@]2(CCCO2)[C@@H](O)C1`, the INHIBITION was 22%.

Consider `CC(C)N(C)Cc1cncc2c1CCN(C1CCOCC1)C2`, for which the INHIBITION is on record as 25.6%.

`c1ccc(-n2ccnc2)c(CNCC2CNc3ccnn3C2)c1` (stereo unspecified): the INHIBITION was 55.1%.

In the case of `Cc1ccc(SC2CCCC2)c(C(=O)NCCc2n[nH]c(=O)[nH]2)c1`, the INHIBITION was 49.9%.

Consider `CN(Cc1nncn1-c1cccc(C(F)(F)F)c1)S(C)(=O)=O`, for which the INHIBITION was -19.1%.

With `CCc1ncc2c(n1)CN(CC(=O)Nc1ccc(Cl)cn1)CC2`, the INHIBITION amounted to 67.2%.

As for `CCN(CC)CCCNc1nc(C)nc2c1CCN(C)C2`, the INHIBITION is on record as 5.185%.

Consider `O=C1CN(Cc2occc2C(=O)NCCc2ccc(F)cc2)CCN1`, for which the INHIBITION is 8.41%.

In the case of `O=C(NCCNc1cnccn1)N1CCN(Cc2cccnc2)CC1`, the INHIBITION was found to be 65.5%.

With `O=C(c1ccnnc1)N1CC[C@@H](O)[C@@H]1Cc1ccccc1`, the INHIBITION is on record as -3.58%.

With `O=C(C1CCC1)N1CCC2(COCc3cnc(N4CCOCC4)nc32)C1` (stereo unspecified), the INHIBITION was found to be -4.56%.

In the case of `CC(=O)N1CCC(NC(=O)NCc2ncc(-c3ccccc3)o2)CC1`, the INHIBITION turned out to be 47.1%.

Regarding `Cc1nc(COC[C@H]2CC[C@H]3NCC[C@H]3O2)cs1`, the INHIBITION is reported as 51.2%.

Regarding `Cc1ccc(-c2snnc2C(=O)NCCCO)cc1`, the INHIBITION turned out to be -19.7%.

Regarding `c1cnc(N2CCC3(COCCN(CC4CC4)C3)C2)nc1` (stereo unspecified), the INHIBITION amounted to 46.1%.

In the case of `Cc1cn2nc(N3CCCN(Cc4noc(C)n4)CC3)sc2n1`, the INHIBITION is on record as -9.14%.

For the compound `O=C(NCc1ccccn1)[C@@H]1COC[C@H]2CN(C3CCOCC3)C[C@H]21`, the INHIBITION is given as 29.6%.

For `CCC(CNC(=O)c1ccccc1OC)N1CCc2ccccc2C1` (stereo unspecified), the INHIBITION is listed as 63.3%.

As for `OC(CNCCn1cccn1)c1cccc(Br)c1` (stereo unspecified), the INHIBITION is listed as 11.2%.

Consider `O=C(NCc1ccccn1)[C@@]12CCO[C@@H]1CCN(c1ncccn1)C2`, for which the INHIBITION turned out to be 41.2%.

Take `Cc1cc(C(NC(=O)CNS(C)(=O)=O)C(C)C)c(C)s1` (stereo unspecified): the INHIBITION is on record as 22.3%.

Regarding `CC1CCCN(C(=O)c2occc2COc2cccc(C#N)c2)C1` (stereo unspecified), the INHIBITION is 35.1%.

Turning to `CN(C)C(=O)NC1COC2(CCN(Cc3ccco3)CC2)C1` (stereo unspecified), the INHIBITION was determined as 27.6%.

Regarding `COCCCN1CCC(N(Cc2noc(C)n2)C(C)=O)C1` (stereo unspecified), the INHIBITION is given as 16.9%.

As for `O=C(NCC(O)c1ccccc1C(F)(F)F)c1cccnc1` (stereo unspecified), the INHIBITION was determined as -2.97%.

Regarding `CCOc1cc(=O)n2c(c1C(=O)OCc1ccc(C)cc1)CCCC2`, the INHIBITION was 32.2%.

`CC(=O)N1CCC2(CC1)CN(C)CC[C@H]2C(F)(F)F`: the INHIBITION was -22.1%.

On to `NC(=O)c1ccc(N2CCCCC2)c(NC(=O)c2cc(Br)ccc2Cl)c1`, for which the INHIBITION worked out at 81.2%.

For `c1coc(CN2CCCC3(COCCN(Cc4c[nH]nn4)C3)C2)c1` (stereo unspecified), the INHIBITION was 4.92%.

Take `CCC(=O)N1CCN(C)C(=O)C(Cc2ccccc2-c2cccs2)C1` (stereo unspecified): the INHIBITION amounted to 22%.

For the compound `COc1c(CNC(c2ccccc2)c2nccn2C)c(C)nn1C` (stereo unspecified), the INHIBITION turned out to be 39.4%.

In the case of `CN(C)S(=O)(=O)N1C[C@@H]2C[C@H](C(=O)Nc3cccnc3)[C@H](C1)O2`, the INHIBITION is recorded as 43.9%.

As to `CCCC(NC(=O)c1ccc(C)cc1C)c1nnn[nH]1` (stereo unspecified), the INHIBITION is 43.1%.

Regarding `CC(=O)Nc1cccc2c1ccn2CC(=O)Nc1nc[nH]n1`, the INHIBITION was 21.5%.

`CSCC(=O)N(C)Cc1ccc(N(C)C)cc1`: the INHIBITION is given as 47.4%.

As to `CC(C)Cc1noc(CN2CCN(C(=O)c3cccc(F)c3)CC2)n1`, the INHIBITION was -29.9%.

On to `CSc1ccc(CN(C(=O)c2cc[nH]n2)C2CC2)cc1`, for which the INHIBITION is recorded as 59.1%.

On to `COCc1ccc(C(=O)NS(=O)(=O)c2ccc3c(c2)CCC(=O)N3)cc1`, for which the INHIBITION was found to be 61.8%.

As to `CCn1nnnc1-c1cccc(NC(N)=O)c1`, the INHIBITION is listed as 8.18%.

Consider `CC(C)Oc1ccc(Cl)c(C(=O)N2CCN(CCO)CC2)n1`, for which the INHIBITION was 33.3%.

Turning to `O=C(Cc1ccsc1)N1CCc2ncc(Cn3cccn3)n2CC1`, the INHIBITION came to 42.7%.

For the compound `CCNC(=O)[C@@H]1CCCN1C(=O)c1cccc(CCC(C)(C)O)c1`, the INHIBITION is given as -26.8%.

Consider `COC(=O)Cn1c(=O)[nH]c2cn(-c3cccc(Cl)c3)c(=O)n21`, for which the INHIBITION amounted to 33.7%.

For `CC(NC(=O)NCCCc1n[nH]c(N)c1C#N)c1ccc(F)c(F)c1` (stereo unspecified), the INHIBITION turned out to be -23.8%.

For `Cc1noc([C@@H]2C[C@H]3CN(C(=O)C4CCN(C)CC4)C[C@H]3O2)n1`, the INHIBITION is 28.7%.

Turning to `COc1ccc(CNC(=O)c2ccc(Br)cn2)cc1`, the INHIBITION came to 49%.

As to `Cc1ccc(CN(Cc2ncc[nH]2)C2CC(C)(C)NC(C)(C)C2)o1`, the INHIBITION is listed as 91.6%.

With `Cc1ncsc1C(=O)NCCn1nc(C2CCNC2)c2cccnc21` (stereo unspecified), the INHIBITION was 38.7%.
